# Test results from PubChem BioAssay (Tox21).
# Unmarked numbers belong to inactive results. Results filed as inconclusive are left out. Entries that show only a call come without a potency. The source made the active and inactive calls. Unless noted, calls come from the whole dose curve; as a rule, active = well fitted curve in the direction sought with a large enough effect in the repeat runs; inconclusive = weak or mixed curves; inactive = no such curve, though single readings can be large; an effect the other way counts as inactive or inconclusive.
# Legend:
# [1] = qHTS assay to identify small molecule agonists of H2AX (AID 1224845; active = well fitted activation curve with a large enough effect in the signal ratio in the repeat runs, not every such curve was filed as active; the % refers to the signal ratio)
# Method in brief: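 Wild-type CHO-K1 cells, plated overnight, exposed 3hr at 37C to 15 concentrations (0.76% DMSO final). Lysed, then HTRF anti-pH2AX (S139) cryptate and anti-H2AX-d2 antibodies, 24 hr room temperature; 665/620 nm emission read.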
# [2] = qHTS assay to identify small molecule agonists of H2AX - cell viability counter screen (AID 1224847; calls by dose curve; note: top concentration of the series differs between compounds; nearly all actives have a fitted effect of over 30% in size)
# Method in brief: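 CHO-K1 cells plated overnight at 37C, then exposed 3 h at 37C to compounds at 15 concentrations (0.76% DMSO final). Viability by CellTiter-Glo luminescence after 30 min at room temperature.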
# [3] = qHTS assay to identify small molecule antagonists of the estrogen related receptor (ERR) signaling pathway from Tox21 library (AID 1224848); note: nearly all actives have a fitted effect of over 50% in size; note: potency is the fitted concentration of half-maximal effect
# Method in brief: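 Compounds dissolved in DMSO are pin-transferred onto ERR reporter cells (2,000 per well) that have settled for 6 h at 37 C. Plates then incubate 18 h at 37 C before ONE-Glo luciferase reagent and a luminescence read 30 min later.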
# [4] = qHTS assay to identify small molecule agonists of the estrogen related receptor (ERR) signaling pathway from Tox21 library (AID 1224849; calls by dose curve; note: nearly all actives have a fitted effect of over 15% in size); details: ERR reporter cell line, ONE-Glo luciferase, 18 h; at 92.4 µM (top of the series) unless noted
# Method in brief: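 Luminescence readout (ONE-Glo, 30 min RT) after 18 h compound exposure at 37 C of NTP-supplied ERR reporter cells; cells were plated 6 h before compound addition by pin tool.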
# [5] = qHTS RealTime-Glo MT Cell Viability Assay in HepG2 cells - 24 hour (AID 1224867); note: nearly all actives have a fitted effect of over 50% in size
# Method in brief: (§1)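 Tox21 10K library screened in qHTS format on HepG2 cells carrying RealTime-Glo reagents. Compounds were added after a 5 h preincubation, and the luminescent signal from continuous culture was measured repeatedly during 40 h treatment.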
# [6] = qHTS RealTime-Glo MT Cell Viability Assay in HEK293 cells - 32 hour (AID 1224868); note: top concentration of the series differs between compounds; nearly all actives have a fitted effect of over 50% in size
# Method in brief: (§2)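 Luminescence generated by NanoLuc from substrate produced by living HEK293 cells served as the viability signal. Each value reflects the reading at its stated time point during continuous 40 h compound exposure at 37 C.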
# [7] = A CellTox Green Cytotoxicity Assay to monitor cytotoxicity in HEK293 cells - 0 hour (AID 1224869); note: nearly all actives have a fitted effect of over 50% in size
# Method in brief: (§3)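 Read-out: fluorescence of a cell-impermeant cyanine dye staining DNA of dead cells, proportional to cytotoxicity. HEK293, 600 cells/well with reagent, compound (23 nL DMSO) added after 5 h; reads at 0, 8, 16, 24, 32, 40 h.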
# [8] = qHTS RealTime-Glo MT Cell Viability Assay in HepG2 cells - 40 hour (AID 1224870); note: nearly all actives have a fitted effect of over 50% in size
# Method in brief: (§4)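 HepG2 cells (600/well) mixed with RealTime-Glo MT reagent, settled 5 h at 37 C/5% CO2 before compound addition. Nonlytic NanoLuc luminescence from viable-cell prosubstrate reduction read repeatedly during 40 h treatment at 37 C.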
# [9] = A CellTox Green Cytotoxicity Assay to monitor cytotoxicity in HEK293 cells - 40 hour (AID 1224871); note: nearly all actives have a fitted effect of over 45% in size; note: potency is the fitted concentration of half-maximal effect
# Method in brief: as §3
# [10] = qHTS RealTime-Glo MT Cell Viability Assay in HEK293 cells - 16 hour (AID 1224872)
# Method in brief: as §2
# [11] = qHTS RealTime-Glo MT Cell Viability Assay in HepG2 cells - 8 hour (AID 1224873); note: nearly all actives have a fitted effect of over 55% in size
# Method in brief: as §4
# [12] = qHTS RealTime-Glo MT Cell Viability Assay in HEK293 cells - 40 hour (AID 1224874); details: RealTime-Glo luminescence; max response: hits give low values; note: nearly all actives have a fitted effect of over 50% in size
# Method in brief: (§5)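 Luminescence readout at each listed time point; HEK293, 600 cells/well, RealTime-Glo MT reagent added with cells; compounds pinned (23 nL in DMSO) after 5 h at 37 C; continuous culture at 37 C.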
# [13] = A CellTox Green Cytotoxicity Assay to monitor cytotoxicity in HEK293 cells - 24 hour (AID 1224875); note: nearly all actives have a fitted effect of over 45% in size; note: potency is the fitted concentration of half-maximal effect
# Method in brief: as §3
# [14] = qHTS RealTime-Glo MT Cell Viability Assay in HepG2 cells - 32 hour (AID 1224877); note: nearly all actives have a fitted effect of over 55% in size
# Method in brief: as §1
# [15] = qHTS RealTime-Glo MT Cell Viability Assay in HEK293 cells - 0 hour (AID 1224880); note: nearly all actives have a fitted effect of over 45% in size; note: potency is the fitted concentration of half-maximal effect; for activity change, negative = cytotoxicity: top concentration of the series differs between compounds
# Method in brief: as §5
# [16] = A CellTox Green Cytotoxicity Assay to monitor cytotoxicity in HEK293 cells - 32 hour (AID 1224881); note: nearly all actives have a fitted effect of over 40% in size; note: potency is the fitted concentration of half-maximal effect
# Method in brief: as §3
# [17] = A CellTox Green Cytotoxicity Assay to monitor cytotoxicity in HepG2 cells - 16 hour (AID 1224876); note: nearly all actives have a fitted effect of over 45% in size; note: potency is the fitted concentration of half-maximal effect
# Method in brief: (§6)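 HepG2, 600 cells/well premixed w/ CellTox Green; 5 h settle, 37 C/5% CO2; pintool cpd add (DMSO); 37 C, 40 h; fluorescence read at 0, 8, 16, 24, 32, 40 h.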
# [18] = A CellTox Green Cytotoxicity Assay to monitor cytotoxicity in HepG2 cells - 24 hour (AID 1224878); note: nearly all actives have a fitted effect of over 45% in size; note: potency is the fitted concentration of half-maximal effect
# Method in brief: as §6
# [19] = A CellTox Green Cytotoxicity Assay to monitor cytotoxicity in HepG2 cells - 40 hour (AID 1224879); note: nearly all actives have a fitted effect of over 40% in size; note: potency is the fitted concentration of half-maximal effect
# Method in brief: as §6
compound,measurement,setting,value
ClCCOCCOCCCl,Potency,[1],inactive
same,Potency,[2],inactive
same,Potency,[3],inactive
same,"activity change, positive = activation",[4],2.88%
same,Potency,[5],inactive
same,Potency,[6],inactive
same,Potency,[7],inactive
same,Potency,[8],inactive
same,Potency,[9],inactive
same,Potency,[10],inactive
same,Potency,[11],inactive
same,max response,[12],5.38%
same,Potency,[13],inactive
same,Potency,[14],inactive
same,Potency,[15],inactive
same,Potency,[16],inactive
COc1ccnc(CS(=O)c2nc3ccc(OC(F)F)cc3[nH]2)c1OC (centres undefined),Potency,[1],inactive
same,Potency,[2],inactive
same,Potency,[5],inactive
same,Potency,[6],inactive
same,Potency,[7],inactive
same,Potency,[8],inactive
same,Potency,[9],inactive
same,Potency,[10],inactive
same,Potency,[11],inactive
same,max response,[12],-16.2%
same,Potency,[13],inactive
same,Potency,[17],inactive
same,Potency,[14],inactive
same,Potency,[18],inactive
same,Potency,[19],inactive
same,Potency,[15],inactive
same,Potency,[16],inactive
CCC(C)c1cc(C(C)(C)C)c(O)c(C(C)(C)C)c1 (centres undefined),Potency,[1],inactive
same,Potency,[2],inactive
same,Potency,[5],inactive
same,Potency,[6],inactive
same,Potency,[7],inactive
same,Potency,[8],inactive
same,Potency,[10],inactive
same,Potency,[11],inactive
same,max response,[12],0.103%
same,Potency,[17],inactive
same,Potency,[18],inactive
same,Potency,[19],inactive
same,Potency,[15],inactive
CN1CCC(=C2c3ccccc3Sc3ccccc32)CC1,Potency,[1],inactive
same,Potency,[2],inactive
same,Potency,[3],inactive
same,"activity change, positive = activation",[4],1.79% [at 42.5 µM]
same,Potency,[5],inactive
same,Potency,[7],inactive
same,Potency,[8],inactive
same,Potency,[10],inactive
same,Potency,[13],inactive
same,Potency,[18],23.9 µM (active)
same,Potency,[19],23.9 µM (active)
same,Potency,[16],inactive
C[C@@H]1C[C@H]2[C@@H]3CCC4=CC(=O)C=C[C@]4(C)[C@@]3(F)[C@@H](O)C[C@]2(C)[C@@]1(O)C(=O)COC(=O)c1ccncc1,Potency,[1],inactive
same,Potency,[2],inactive
same,Potency,[5],inactive
same,Potency,[6],inactive
same,Potency,[7],inactive
same,Potency,[8],inactive
same,Potency,[9],inactive
same,Potency,[10],inactive
same,Potency,[11],inactive
same,max response,[12],-17.8%
same,Potency,[13],inactive
same,Potency,[17],inactive
same,Potency,[14],inactive
same,Potency,[18],inactive
same,Potency,[19],inactive
same,Potency,[15],3.01 µM (active)
same,Potency,[16],inactive
CCOC(=O)C(O)c1ccccc1 (centres undefined),Potency,[1],inactive
same,Potency,[2],inactive
same,Potency,[3],inactive
same,"activity change, positive = activation",[4],3.78% [at 42.5 µM]
same,Potency,[6],inactive
same,Potency,[7],inactive
same,Potency,[8],inactive
same,Potency,[9],inactive
same,Potency,[11],inactive
same,max response,[12],4.49%
same,Potency,[13],inactive
same,Potency,[17],inactive
same,Potency,[14],inactive
same,Potency,[19],inactive
same,Potency,[15],inactive
same,Potency,[16],inactive
O=C1C(O)=C(O)C(=O)C(O)=C1O,Potency,[1],inactive
same,Potency,[2],inactive
same,Potency,[5],inactive
same,Potency,[6],inactive
same,Potency,[7],inactive
same,Potency,[8],inactive
same,Potency,[9],inactive
same,Potency,[10],inactive
same,Potency,[11],inactive
same,max response,[12],-9.06%
same,Potency,[13],inactive
same,Potency,[17],inactive
same,Potency,[14],inactive
same,Potency,[18],inactive
same,Potency,[19],inactive
same,Potency,[15],inactive
same,Potency,[16],inactive
CCCCCCCCCCCCCCOS(=O)(=O)O,Potency,[1],inactive
same,Potency,[2],inactive
same,"activity change, positive = activation",[4],-17.5%
same,Potency,[5],inactive
same,Potency,[6],inactive
same,Potency,[7],inactive
same,Potency,[8],inactive
same,Potency,[9],43.6 µM (active)
same,Potency,[10],inactive
same,Potency,[11],inactive
same,max response,[12],-13.8%
same,Potency,[13],43.6 µM (active)
same,Potency,[17],34.7 µM (active)
same,Potency,[14],inactive
same,Potency,[18],34.7 µM (active)
same,Potency,[19],34.7 µM (active)
same,Potency,[15],inactive
same,Potency,[16],43.6 µM (active)
CCc1c(C(=O)NN2CCCCC2)nn(-c2ccc(Cl)cc2Cl)c1-c1ccc(Br)cc1,Potency,[1],inactive
same,Potency,[2],inactive
same,Potency,[3],1.22 µM (active)
same,"activity change, positive = activation",[4],-62%
same,Potency,[7],inactive
same,Potency,[9],inactive
same,Potency,[10],inactive
same,Potency,[13],inactive
same,Potency,[18],inactive
same,Potency,[19],inactive
same,Potency,[15],inactive
same,Potency,[16],inactive
CCCCNc1ccc(C(=O)OCCOCCOCCOCCOCCOCCOCCOCCOCCOC)cc1,Potency,[1],inactive
same,Potency,[2],inactive
same,"activity change, positive = activation",[4],-27.3% [at 42.5 µM]
same,Potency,[5],inactive
same,Potency,[7],inactive
same,Potency,[8],inactive
same,Potency,[9],inactive
same,Potency,[11],inactive
same,Potency,[13],inactive
same,Potency,[17],inactive
same,Potency,[14],inactive
same,Potency,[18],inactive
same,Potency,[19],inactive
same,Potency,[15],inactive
same,Potency,[16],inactive
C=CCOc1ccccc1OCC(O)CNC(C)C (centres undefined),Potency,[1],inactive
same,Potency,[2],inactive
same,Potency,[3],inactive
same,"activity change, positive = activation",[4],4.2% [at 42.5 µM]
same,Potency,[5],inactive
same,Potency,[6],inactive
same,Potency,[7],inactive
same,Potency,[8],inactive
same,Potency,[9],inactive
same,Potency,[10],inactive
same,Potency,[11],inactive
same,max response,[12],4.45%
same,Potency,[13],inactive
same,Potency,[17],inactive
same,Potency,[18],inactive
same,Potency,[19],inactive
same,Potency,[15],inactive
CN(C)CCN(Cc1ccccc1)c1ccccn1,Potency,[1],inactive
same,Potency,[2],inactive
same,Potency,[5],inactive
same,Potency,[6],inactive
same,Potency,[7],inactive
same,Potency,[8],inactive
same,Potency,[9],inactive
same,Potency,[11],inactive
same,max response,[12],-27.7%
same,Potency,[13],inactive
same,Potency,[14],inactive
same,Potency,[18],inactive
same,Potency,[19],inactive
same,Potency,[15],inactive
same,Potency,[16],inactive
C/C=C(/C(=C/C)c1ccc(OC(C)=O)cc1)c1ccc(OC(C)=O)cc1,Potency,[1],inactive
same,Potency,[2],inactive
same,Potency,[5],inactive
same,Potency,[6],inactive
same,Potency,[7],inactive
same,Potency,[8],inactive
same,Potency,[9],inactive
same,Potency,[10],inactive
same,Potency,[11],inactive
same,Potency,[13],inactive
same,Potency,[17],inactive
same,Potency,[14],inactive
same,Potency,[18],inactive
same,Potency,[19],inactive
same,Potency,[15],inactive
CCCn1cnc2c1c(=O)n(CCCCC(C)=O)c(=O)n2C,Potency,[1],inactive
same,Potency,[2],inactive
same,Potency,[3],inactive
same,"activity change, positive = activation",[4],0.154% [at 42.5 µM]
same,Potency,[5],inactive
same,Potency,[6],inactive
same,Potency,[7],inactive
same,Potency,[8],inactive
same,Potency,[9],inactive
same,max response,[12],-0.107%
same,Potency,[13],inactive
same,Potency,[17],inactive
same,Potency,[14],inactive
same,Potency,[18],inactive
same,Potency,[19],inactive
same,Potency,[15],inactive
same,Potency,[16],inactive
CCO[Si](CCCCl)(OCC)OCC,Potency,[1],inactive
same,Potency,[2],inactive
same,Potency,[5],inactive
same,Potency,[6],inactive
same,Potency,[7],inactive
same,Potency,[8],inactive
same,Potency,[9],inactive
same,Potency,[10],inactive
same,max response,[12],0.203%
same,Potency,[13],inactive
same,Potency,[17],inactive
same,Potency,[14],inactive
same,Potency,[18],inactive
same,Potency,[19],inactive
same,Potency,[15],inactive
same,Potency,[16],inactive
C/C(=C(\CCOP(=O)(O)O)SC(=O)c1ccccc1)N(C=O)Cc1cnc(C)nc1N,activation (H2AX phosphorylation),[1],-0.259% [at 14 µM]
same,"activity change, negative = cytotoxicity",[2],0.972% [at 14 µM]
same,"activity change, negative = cytotoxicity",[5],1.32% [at 6.97 µM]
same,"activity change, negative = cytotoxic",[6],2.89% [at 6.97 µM]
same,cytotoxicity,[7],0.458% [at 6.97 µM]
same,"activity change, negative = cytotoxic",[8],-0.476% [at 6.97 µM]
same,cytotoxicity increase,[9],-7.37% [at 6.97 µM]
same,"activity change, negative = cytotoxicity",[10],2.81% [at 6.97 µM]
same,"viability change, negative = cytotoxic",[11],2.94% [at 6.97 µM]
same,max response,[12],6.16%
same,activity change,[13],"-4.36% [at 6.97 µM, hits give high values]"
same,cytotoxicity increase,[17],0.668% [at 6.97 µM]
same,cytotoxicity,[18],-0.377% [at 6.97 µM]
same,cytotoxicity increase,[19],-0.293% [at 6.97 µM]
same,"activity change, negative = cytotoxicity",[15],2.7% [at 6.97 µM]
same,cytotoxicity increase,[16],-7.02% [at 6.97 µM]
